Assays:
Assay in all cases: thermal shift delta Tm vs DMSO control; higher = stronger stabilization (binding)
Details in all cases: 12.5 µM; protein concentration 2 µM
[1] = compound: C/C(O)=C(\C#N)C(=O)Nc1cc(Br)ccc1Br
Method in brief: (§1)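 Purified, E. coli-expressed rice kinase domain constructs were tested by differential scanning fluorimetry in 96-well plates: 19.5 μl of 2 μM kinase in 100 mM potassium phosphate pH 7.5, 150 mM NaCl, 10% glycerol, 5 × SYPRO Orange, plus compound in DMSO. Fluorescence was read from 25°C to 95°C at 0.05°C/s. Melting temperatures came from Boltzmann fits, and the shift is the triplicate mean relative to protein with DMSO alone.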

[2] = compound: CC(C)(C)c1cc(C=C(C#N)C#N)cc(Br)c1O
Method in brief: as §1

Tyrphostin 9 = compound: CC(C)(C)c1cc(C=C(C#N)C#N)cc(C(C)(C)C)c1O [Tyrphostin 9]
Method in brief: as §1

Aurora A Inhibitor I = compound: CCN1CCN(C(=O)Cc2ccc(Nc3ncc(F)c(Nc4ccc(C(=O)Nc5ccccc5Cl)cc4)n3)cc2)CC1 [Aurora A Inhibitor I]
Method in brief: as §1

Picropodophyllin (PPP) = compound: COc1cc([C@@H]2c3cc4c(cc3[C@H](O)[C@H]3COC(=O)[C@@H]23)OCO4)cc(OC)c1OC [Picropodophyllin (PPP)]
Method in brief: as §1

Anisomycin = compound: COc1ccc(C[C@H]2NC[C@H](O)[C@H]2OC(C)=O)cc1 [Anisomycin]
Method in brief: as §1

[3] = compound: COc1ccc(N(C(=O)Oc2c(C)cccc2C)c2ccnc(Nc3ccc(N4CCN(C)CC4)cc3)n2)c(OC)c1
Method in brief: as §1

[4] = compound: COc1ccc2c(c1)/C(=C/c1cnc[nH]1)C(=O)N2
Method in brief: as §1

[5] = compound: Cc1ccccc1-n1c(Cn2ncc3c(N)ncnc32)nc2cccc(C)c2c1=O
Method in brief: as §1

[6] = compound: Cn1cc(C2=C(c3cn(C4CCN(Cc5ccccn5)CC4)c4ccccc34)C(=O)NC2=O)c2ccccc21
Method in brief: as §1

[7] = compound: O=c1[nH]c2ccc(Cl)cc2c(N[C@@H]2CN3CCC2CC3)c1-c1nc2ccccc2[nH]1
Method in brief: as §1

Sequence of LOC_OS01G52050-cb004 (as listed by the source): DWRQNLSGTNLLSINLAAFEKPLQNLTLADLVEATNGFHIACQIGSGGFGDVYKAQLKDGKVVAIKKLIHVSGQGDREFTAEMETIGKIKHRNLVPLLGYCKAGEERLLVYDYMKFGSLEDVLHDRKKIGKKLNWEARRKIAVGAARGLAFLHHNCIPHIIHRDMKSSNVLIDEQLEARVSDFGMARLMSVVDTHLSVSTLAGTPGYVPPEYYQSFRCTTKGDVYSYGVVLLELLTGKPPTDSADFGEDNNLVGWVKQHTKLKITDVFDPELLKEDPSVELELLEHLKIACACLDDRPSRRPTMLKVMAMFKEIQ
Sequence of LOC_OS04G41100-cb001 (as listed by the source): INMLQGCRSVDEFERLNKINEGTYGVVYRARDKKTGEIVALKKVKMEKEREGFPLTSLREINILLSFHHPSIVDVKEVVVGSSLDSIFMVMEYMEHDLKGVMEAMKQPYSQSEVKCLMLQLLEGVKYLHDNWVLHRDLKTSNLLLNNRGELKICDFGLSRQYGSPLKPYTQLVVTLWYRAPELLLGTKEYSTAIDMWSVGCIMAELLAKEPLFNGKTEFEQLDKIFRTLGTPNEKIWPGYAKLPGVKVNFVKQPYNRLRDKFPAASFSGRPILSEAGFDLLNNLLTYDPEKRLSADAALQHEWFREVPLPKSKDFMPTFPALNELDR
Sequence of LOC_OS06G22820-cb001 (as listed by the source): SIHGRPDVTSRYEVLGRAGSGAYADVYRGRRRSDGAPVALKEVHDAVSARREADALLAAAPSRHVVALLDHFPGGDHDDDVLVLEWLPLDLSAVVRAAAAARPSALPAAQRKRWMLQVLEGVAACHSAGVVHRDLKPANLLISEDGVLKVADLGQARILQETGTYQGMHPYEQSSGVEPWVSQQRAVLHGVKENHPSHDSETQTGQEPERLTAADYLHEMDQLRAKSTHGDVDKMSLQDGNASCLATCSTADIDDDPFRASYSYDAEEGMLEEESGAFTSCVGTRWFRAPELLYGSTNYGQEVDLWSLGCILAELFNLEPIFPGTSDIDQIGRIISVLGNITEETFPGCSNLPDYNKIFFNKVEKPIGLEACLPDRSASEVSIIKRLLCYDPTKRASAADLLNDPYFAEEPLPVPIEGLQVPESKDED
Sequence of LOC_OS06G16330-cb003 (as listed by the source): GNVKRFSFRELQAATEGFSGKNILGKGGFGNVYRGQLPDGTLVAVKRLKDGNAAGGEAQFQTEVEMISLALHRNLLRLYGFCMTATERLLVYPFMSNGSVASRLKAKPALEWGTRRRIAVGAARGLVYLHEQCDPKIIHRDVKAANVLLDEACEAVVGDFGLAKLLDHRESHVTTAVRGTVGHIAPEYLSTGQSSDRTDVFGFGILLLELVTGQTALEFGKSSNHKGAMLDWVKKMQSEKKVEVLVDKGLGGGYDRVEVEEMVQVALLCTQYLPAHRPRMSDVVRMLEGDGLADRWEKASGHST

| Target | thermal shift delta Tm [1] [°C] | thermal shift delta Tm [2] [°C] | thermal shift delta Tm (Tyrphostin 9) [°C] | thermal shift delta Tm (Aurora A Inhibitor I) [°C] | thermal shift delta Tm (Picropodophyllin (PPP)) [°C] | thermal shift delta Tm (Anisomycin) [°C] | thermal shift delta Tm [3] [°C] | thermal shift delta Tm [4] [°C] | thermal shift delta Tm [5] [°C] | thermal shift delta Tm [6] [°C] | thermal shift delta Tm [7] [°C] |
| --- | --- | --- | --- | --- | --- | --- | --- | --- | --- | --- | --- |
| LOC_OS05G28520-cb001 | 1.13 | 0.45 | 1.67 | 0.67 | 0.07 | 0.12 | 0.27 | 0.94 | -0.36 | 3.85 | 0.32 |
| LOC_OS01G10900-cb004 | 1.47 | -0.04 | 3.61 | 0.91 | 0.63 | 0.16 | 0.15 | 1.02 | 0.1 | – | 0.03 |
| LOC_OS01G57100-cb003 | 1.78 | -0.11 | 6.29 | 1.79 | 0.44 | 1.09 | 1.54 | 1.34 | 0.63 | – | 3.28 |
| LOC_OS02G45750-cb003 | 1.66 | -0.03 | 0.99 | 3.48 | 0.36 | 1.18 | 2.08 | 7.07 | -0.14 | 0.32 | 11.3 |
| LOC_OS02G54510-cb004 | 0.42 | 0.85 | 0.47 | 1.31 | 0.14 | 0.56 | 0.56 | 0.44 | 0.08 | 0.65 | 1.44 |
| LOC_OS02G08530-cb003 | 1.36 | 1.36 | 2.26 | 2.48 | 0.6 | 1.28 | 0.72 | 2.97 | 0.37 | 0.99 | 5.48 |
| LOC_OS06G16330-cb003 | 1.18 | 2.32 | 0.83 | 8.9 | 0.19 | -0.28 | -0.04 | 5.39 | -0.12 | – | 6.83 |
| LOC_OS01G51400-cb002 | 0.56 | 0.64 | 1.62 | -0.05 | -0.01 | 0.24 | 0.03 | 0.84 | 0.24 | – | 0.3 |
| LOC_OS02G14120-cb001 | 0.47 | 0.92 | 3.24 | 8.23 | 0.5 | 0.58 | 0.02 | 4.75 | -0.47 | – | 7.91 |
| LOC_OS03G27990-cb004 | 0.81 | 0.8 | 0.88 | 1.5 | 0.02 | 0.47 | 0.54 | 1.69 | -0.07 | 0.11 | 3.66 |
| LOC_OS01G60700-cb002 | 1.75 | 1.51 | 4.79 | 0.71 | 0.4 | 0.15 | 1.33 | 0.77 | 0.02 | 3.52 | 1.41 |
| LOC_OS03G50450-cb001 | 1.25 | 0.89 | 1.36 | 6.04 | 0.03 | 0.61 | 0.76 | 1.49 | 0.18 | 0.07 | 2.51 |
| LOC_OS05G07850-cb002 | 1.58 | 4.65 | 0.08 | 12.2 | -0.91 | 0.21 | 7.34 | 8.01 | -0.57 | 2.26 | 8.76 |
| LOC_OS03G04050-cb001 | 0.96 | 0.99 | 0.99 | 0.02 | 0.1 | 0.72 | 0.67 | 0.53 | 0.27 | 0.69 | 0.52 |
| LOC_OS04G41100-cb001 | 0.64 | 0.96 | 1.09 | 1.62 | 0.3 | 0.43 | 0.13 | 3.1 | 0.39 | 1.42 | 2.42 |
| LOC_OS05G30820-cb001 | 0.57 | 1.27 | 0.84 | 1.39 | 0.41 | 0.89 | 0.33 | 0.99 | 0.5 | 0.82 | 0.98 |
| LOC_OS01G13800-cb001 | 0.83 | 2.05 | 1.92 | 0.32 | -0.49 | 0.17 | 0.12 | 0.49 | 0.06 | – | -0.04 |
| LOC_OS01G14860-cb001 | 1.32 | 1.24 | 3.15 | 3.95 | 0.29 | -0.05 | 0.07 | 5.78 | -0.1 | – | 7.87 |
| LOC_OS04G57630-cb004 | 0.3 | 0.11 | -0.37 | 4.13 | 0.26 | 0.15 | 0.3 | 1.58 | -0.13 | -0.06 | 1.43 |
| LOC_OS01G02750-cb003 | 1.62 | 1.02 | 6.7 | 0.26 | 0.88 | 0.6 | 0.82 | 2.97 | 0.47 | -0.47 | 4.52 |

| Target | thermal shift delta Tm [1] [°C] | thermal shift delta Tm [2] [°C] | thermal shift delta Tm (Tyrphostin 9) [°C] | thermal shift delta Tm (Aurora A Inhibitor I) [°C] | thermal shift delta Tm (Picropodophyllin (PPP)) [°C] | thermal shift delta Tm (Anisomycin) [°C] | thermal shift delta Tm [3] [°C] | thermal shift delta Tm [4] [°C] | thermal shift delta Tm [5] [°C] | thermal shift delta Tm [6] [°C] | thermal shift delta Tm [7] [°C] |
| --- | --- | --- | --- | --- | --- | --- | --- | --- | --- | --- | --- |
| LOC_OS07G07230-cb001 | 0.39 | 1.24 | 0.49 | 0.3 | 0.63 | 0.94 | 0.5 | -0.03 | 0.41 | 0.68 | 0.14 |
| LOC_OS01G70970-cb002 | 0.43 | 0.94 | 2.45 | 4.68 | 0.24 | 0.31 | 0.31 | 4.78 | -0.01 | – | 5.08 |
| LOC_OS01G67340-cb003 | 1.03 | 0.32 | -0.32 | 0.7 | 0.12 | 0.35 | 0.5 | 4.84 | -0.48 | 0 | 2.48 |
| LOC_OS04G35114-cb001 | 1.21 | 0.3 | 0.89 | 3.75 | 0.21 | 0.57 | 1.64 | 6.97 | 0.13 | 1.31 | 5.95 |
| LOC_OS01G39600-cb002 | 0.11 | 3.42 | – | 3.74 | -0.4 | -0.07 | -0.58 | 2.01 | 0.35 | – | 6.61 |
| LOC_OS01G48390-cb002 | 0.77 | 0.72 | 2.01 | 4.11 | 0.19 | 0.33 | -0.27 | 1.32 | 0.11 | – | 1.21 |
| LOC_OS06G22820-cb001 | 0.73 | 1.01 | 1.56 | -0.07 | 0.27 | 0.57 | 0.55 | 0.55 | 0.41 | 1 | 0.64 |
| LOC_OS01G21960-cb002 | 1.38 | 1.5 | 4.31 | 2.25 | 0.41 | 0.52 | 0.61 | 1.85 | 0.03 | – | 3.76 |
| LOC_OS03G50810-cb003 | 0.73 | 0.71 | 0.82 | 3.94 | 0.16 | 0.59 | 0.9 | 3.03 | 0.23 | 1.38 | 5.29 |
| LOC_OS01G52050-cb004 | 0.91 | 2.42 | 3.34 | 1.73 | -0.26 | 0.12 | -0.12 | 4.67 | -0.06 | – | 9.73 |
| LOC_OS01G01410-cb001 | 0.85 | 0.56 | 3.01 | 2.6 | -0.11 | 0.63 | 0.04 | 2.18 | 0.73 | – | 3.66 |
| LOC_OS03G12390-cb001 | 1.3 | 0.42 | 0.25 | 5.37 | -0.2 | -0.29 | 0.45 | 4.35 | -0.25 | 0.52 | 4.7 |
| LOC_OS07G06570-cb004 | 0.21 | 0.05 | 2.9 | 0.63 | 1.02 | 1 | 1.01 | 0.08 | 1.12 | – | 0.51 |
| LOC_OS01G63280-cb003 | 0.5 | 0.9 | 2.28 | 0.22 | -0.03 | 0.15 | 0.38 | 4.22 | -0.3 | – | 0.81 |
| LOC_OS02G07810-cb001 | 1.72 | 2.07 | 2.29 | 0.45 | 0.15 | 0.03 | 0.73 | 0.97 | 0.6 | – | 1.44 |
| LOC_OS05G16824-cb004 | 2.14 | -1.4 | -0.97 | 7.48 | -3.09 | -4.31 | 1.29 | 8.5 | -1.77 | 2.01 | 15.4 |
| LOC_OS01G60330-cb001 | 1.6 | 1.56 | 4.55 | 12.3 | 0.72 | 0.77 | 1.23 | 4.72 | -0.01 | – | 10.8 |
| LOC_OS02G17970-cb001 | 1.08 | 2.06 | 3.2 | 0.33 | 0.61 | 0.2 | 0.79 | 0.72 | -0.06 | – | 0.93 |
| LOC_OS05G43570-cb004 | 0.83 | 0.83 | 1.46 | 1.76 | -0.21 | 0.46 | 0.38 | 0.79 | 0.31 | 1 | 1.44 |

— the supplement of paper PMC9694430
